# From the supplement of paper PMC8728848
# Only a selection was taken, and the strongest signals are over-represented in it overall.
# Columns and labels:
# Assay in all cases: glycan array binding signal (z-score within array); higher = stronger binding
# Conditions in all cases: glycan notation: IUPAC condensed, linker removed
# Fuc(a1-2)GlcNAc = molecular target: Fuc(a1-2)GlcNAc
# Summary of the method: (§1)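 Columns mapping to the same glycan were averaged after glycan names were converted to IUPAC-condensed notation. The data come from 3228 arrays in the Consortium for Functional Glycomics database, limited to those with an available protein sequence. Binding is reported as a within-array Z-score averaged across arrays of one protein sequence and across linkers.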
# [1] = molecular target: Fuc(a1-2)[GalNAc(a1-3)]Gal(b1-4)Glc
# Summary of the method: as §1
# [2] = molecular target: Gal(a1-3)[Gal(a1-4)]Gal(b1-4)GlcNAc
# Summary of the method: as §1
# [3] = molecular target: Gal(b1-3)[Neu5Ac(b2-6)]GalNAc
# Summary of the method: as §1
# Gal(b1-4)GlcNAc = molecular target: Gal(b1-4)GlcNAc
# Summary of the method: as §1
# [4] = molecular target: Gal(b1-4)GlcNAc(b1-2)Man(a1-3)[Gal(b1-4)GlcNAc(b1-2)Man(a1-6)]Man(b1-4)GlcNAc(b1-4)GlcNAc
# Summary of the method: as §1
# [5] = molecular target: Gal(b1-4)GlcNAc(b1-3)Gal(b1-4)GlcNAc(b1-3)Gal(b1-4)GlcNAc
# Summary of the method: as §1
# [6] = molecular target: Gal(b1-4)GlcNAc(b1-3)GalNAc
# Summary of the method: as §1
# [7] = molecular target: Gal(b1-4)GlcNAc(b1-3)[Gal(b1-4)GlcNAc(b1-6)]GalNAc
# Summary of the method: as §1
# [8] = molecular target: Gal(b1-4)GlcNAc(b1-6)[Gal(b1-3)]GalNAc
# Summary of the method: as §1
# GalNAc(a1-3)GalNAc = molecular target: GalNAc(a1-3)GalNAc
# Summary of the method: as §1
# [9] = molecular target: GalNAc(b1-3)Gal(a1-4)Gal(b1-4)GlcNAc
# Summary of the method: as §1
# Glc(b1-6)Glc = molecular target: Glc(b1-6)Glc
# Summary of the method: as §1
# [10] = molecular target: GlcNAc(b1-3)Gal(b1-4)GlcNAc
# Summary of the method: as §1
# [11] = molecular target: GlcNAc(b1-4)GlcNAc(b1-4)GlcNAc(b1-4)GlcNAc(b1-4)GlcNAc(b1-4)GlcNAc
# Summary of the method: as §1
# GlcNAc(b1-6)GalNAc = molecular target: GlcNAc(b1-6)GalNAc
# Summary of the method: as §1
# [12] = molecular target: Man(a1-2)Man(a1-2)Man(a1-3)Man
# Summary of the method: as §1
# [13] = molecular target: Neu5Ac(a2-3)Gal(b1-4)GlcNAc(b1-3)Gal(b1-4)GlcNAc
# Summary of the method: as §1
# [14] = molecular target: Neu5Ac(a2-3)Gal(b1-4)[Fuc(a1-3)]GlcNAc6S
# Summary of the method: as §1
# Neu5Ac(a2-3)GalNAc = molecular target: Neu5Ac(a2-3)GalNAc
# Summary of the method: as §1
# [15] = molecular target: Neu5Ac(a2-3)GalNAc(b1-4)GlcNAc
# Summary of the method: as §1
# [16] = molecular target: Neu5Ac(a2-8)Neu5Ac(a2-8)Neu5Ac(a2-3)[GalNAc(b1-4)]Gal(b1-4)Glc
# Summary of the method: as §1
# Neu5Gc(a2-3)Gal(b1-4)Glc = molecular target: Neu5Gc(a2-3)Gal(b1-4)Glc
# Summary of the method: as §1
# Neu5Gc(a2-6)GalNAc = molecular target: Neu5Gc(a2-6)GalNAc
# Summary of the method: as §1
binder,measurement,setting,value
"RSVL (Crotalus atrox), P21963 (protein) NNCPLDWLPMNGLCYKIFNQLKTWEDAEMFCRKYKPGCHLASFHRYGESLEIAEYISDYHKGQENVWIGLRDKKKDFSWEWTDRSCTDYLTWDKNQPDHYQNKEFCVELVSLTGYRLWNDQVCESKDAFLCQCKF",glycan array binding signal (z-score),Fuc(a1-2)GlcNAc,-0.364
same,glycan array binding signal (z-score),[1],1.84
same,glycan array binding signal (z-score),[2],5.83
same,glycan array binding signal (z-score),[3],0.952
same,glycan array binding signal (z-score),Gal(b1-4)GlcNAc,0.686
same,glycan array binding signal (z-score),[4],1.49
same,glycan array binding signal (z-score),[5],-0.23
same,glycan array binding signal (z-score),[6],-0.171
same,glycan array binding signal (z-score),[7],5.41
same,glycan array binding signal (z-score),[8],5.05
same,glycan array binding signal (z-score),GalNAc(a1-3)GalNAc,4.76
same,glycan array binding signal (z-score),[9],0.559
same,glycan array binding signal (z-score),Glc(b1-6)Glc,-0.364
same,glycan array binding signal (z-score),[10],-0.369
same,glycan array binding signal (z-score),[11],-0.369
same,glycan array binding signal (z-score),GlcNAc(b1-6)GalNAc,1.02
same,glycan array binding signal (z-score),[12],-0.367
same,glycan array binding signal (z-score),[13],-0.365
same,glycan array binding signal (z-score),[14],-0.345
same,glycan array binding signal (z-score),Neu5Ac(a2-3)GalNAc,-0.367
same,glycan array binding signal (z-score),[15],-0.342
same,glycan array binding signal (z-score),[16],-0.362
same,glycan array binding signal (z-score),Neu5Gc(a2-3)Gal(b1-4)Glc,-0.365
same,glycan array binding signal (z-score),Neu5Gc(a2-6)GalNAc,-0.366
